Source: PubChem BioAssay (The Scripps Research Institute Molecular Screening Center)
In the library only some 1.8% were active in any assay of this set; here they are far more common.
PAD4 inh = blocks human protein arginine deiminase 4. inhibition, % at 6.36 µM. 330,000 compounds, 0.41% hits. recombinant PAD4, RCA probe fluorescence polarization. Q9UM07;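 active means percent inhibition above a cutoff equal to the mean of all tested compounds plus 3 SD, cut at about 15% in these data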
LYPLA2 counter = LYPLA2 (human) inhibition in PME1 counter-screen. AID 2177. recombinant LYPLA2, FP-Rh probe fluorescence polarization. O95372. 320,000 compounds, 0.38% hits. inhibition, % at 5.9 µM;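 active means inhibition above the screen-wide mean plus 3 SD, limit set per campaign, cut at about 26% in these data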
PME-1 primary = blocks human protein phosphatase methylesterase 1; Q9Y570; 320,000 compounds, 0.53% hits; recombinant PME-1, FP-Rh probe fluorescence polarization; inhibition, % at 5.9 µM; AID 2130;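 active means inhibition above the campaign mean of all compounds plus 3 SD, cut at about 26% in these data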;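 further: competitive labeling of PME-1 active site by serine hydrolase directed probe; inhibitors block probe labeling so polarization falls and inhibition rises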
Target sequence (Q9Y570 whole entry, looked up): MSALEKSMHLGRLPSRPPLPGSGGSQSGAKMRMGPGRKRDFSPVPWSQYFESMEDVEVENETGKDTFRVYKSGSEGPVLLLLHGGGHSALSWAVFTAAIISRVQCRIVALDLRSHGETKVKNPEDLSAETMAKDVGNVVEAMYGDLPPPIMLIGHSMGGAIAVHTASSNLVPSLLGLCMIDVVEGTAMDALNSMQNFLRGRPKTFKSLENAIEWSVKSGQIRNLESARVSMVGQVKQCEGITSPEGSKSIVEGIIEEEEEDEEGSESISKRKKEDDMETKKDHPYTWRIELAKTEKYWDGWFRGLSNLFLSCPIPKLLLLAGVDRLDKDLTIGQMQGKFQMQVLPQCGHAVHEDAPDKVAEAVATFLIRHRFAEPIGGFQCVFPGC
LYPLA1 inh = LYPLA1 (human) inhibition in PME1 counter-screen; inhibition, % at 5.9 µM; O75608; 320,000 compounds, 0.16% hits; recombinant LYPLA1, FP-Rh probe fluorescence polarization; AID 2174;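 active means inhibition above the mean of all tested compounds plus 3 SD, set per campaign, cut at about 14% in these data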;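 further: inhibitors block serine hydrolase probe labeling of LYPLA1 so polarization falls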
GSTO1 inh = GSTO1 inhibition, counter-screen for RBBP9 inhibitors; P78417; recombinant GSTO1, activity-based probe fluorescence polarization; inhibition, % at 5.96 µM; 300,000 compounds, 1.1% hits; AID 1974;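 active means inhibition above the campaign mean inhibition plus 3 SD, cut at about 35% in these data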
Fam108B counter = counter-screen for RBBP9 inhibitors: inhibitors of mouse Fam108B. recombinant Fam108B, FP-Rh probe fluorescence polarization. inhibition, % at 9.51 µM. 300,000 compounds, 0.33% hits. AID 1947;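 active means inhibition above the screen mean inhibition plus 3 SD, computed separately per campaign, cut at about 18% in these data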;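 further: inhibitors lower polarization as less probe binds the enzyme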
Large screens that a line does not name were inactive.

O=C1NCCN2CCCC12 (stereo not drawn)	LYPLA2 counter 30
CCCCCn1c(NC(=O)c2ccco2)c(C(=O)OCC)c2nc3ccccc3nc21	GSTO1 inh 74
COC(=O)C1=C(c2ccc(OC)c(OC)c2)C[C@@H]2CC[C@H]1N2C(=O)N1CCCCC1	none (no result: GSTO1 inh, Fam108B counter)
c1cncc(C2Nc3cccc4cccc(c34)N2)c1	GSTO1 inh 64
c1cncc(C2CCCCN2)c1 (stereo not drawn)	none
CCN(CC)S(=O)(=O)c1cc(NC(=O)C(C)N2CC=C(c3ccccc3)CC2)ccc1C (stereo not drawn)	PME-1 primary 47
COc1ccc(-n2c(/C=C/c3ccc(O)c(O)c3)nc3ccccc3c2=O)cc1	PME-1 primary 34
C/C=C1/C[C@@H](C)[C@](O)(CO)C(=O)OCC2=CCN3CC[C@@H](OC1=O)[C@@H]23	none
CN1/C(=C\C=C\C2=[N+](C)c3ccc4ccccc4c3C2(C)C)C(C)(C)c2ccccc21	PAD4 inh 119, PME-1 primary 179
OC(c1cccc(Cl)c1)(c1cccc(Cl)c1)C1CN2CCC1CC2 (stereo not drawn)	none
COc1ccc(C(O)P(=O)(Oc2ccccc2)Oc2ccccc2)cc1 (stereo not drawn)	PME-1 primary 38
COc1ccccc1/C=C1/C(=N/O)C2CCN1CC2	none
Cc1oc(-c2ccccc2)nc1CN1C(=O)CN=C(c2ccccc2)c2ccccc21	PME-1 primary 32
Cc1cccc(NP(=O)(Oc2ccccc2)Oc2ccccc2)c1C	none
O=P(CCl)(Nc1ccccc1)C(Cl)(Cl)Cl (stereo not drawn)	PME-1 primary 30
CCOC(=O)C1=Nc2ccccc2/C1=C\c1c(O)n(C)c(=O)n(C)c1=O	none
COc1ccc(Cn2c(N)c(C(=O)NCc3ccco3)c3nc4ccccc4nc32)cc1OC	GSTO1 inh 53
O=P(Oc1ccccc1)(Oc1ccccc1)C(O)c1ccc(Cl)cc1 (stereo not drawn)	PME-1 primary 47
CCOC(=O)c1c(N)n(CCCOC(=O)c2ccco2)c2nc3ccccc3nc12	none
COc1ccc(OCC(=O)N2CCN(Cc3nc4cc([N+](=O)[O-])ccc4n3C)CC2)cc1	none
CC(=NCCC1=CCCCC1)c1c(O)[nH]c(=O)[nH]c1=O	none
O=C(N=Nc1c(O)[nH]c(=O)[nH]c1=O)C1COc2cc3ccccc3cc2O1 (stereo not drawn)	none
Nc1c(C(=O)NC2CCCC2)c2nc3ccccc3nc2n1CC1CCCO1 (stereo not drawn)	PAD4 inh 19, GSTO1 inh 66
COc1ccc(CC(C)NC2CCCCCC2)cc1 (stereo not drawn)	none
O=C(COc1ccccc1)N1CCN(CCN2C(=O)c3cccc4cccc(c34)C2=O)CC1	none
O=C1NC(=S)N(c2ccc(F)cc2)C(=O)/C1=C/c1ccco1	Fam108B counter 52
CC1(C)NC(=O)[C@H]2CCCN21	none
O=C1CN(C(=O)COC(=O)Cc2ccccc2)c2ccccc2N1	GSTO1 inh 35
Cc1ccccc1NP(=O)(Oc1ccccc1F)Oc1ccccc1F	PME-1 primary 39
Cc1cc(Br)c(NC(=O)CN2CC=C(c3ccccc3)CC2)c(Br)c1	PME-1 primary 31
NP(=O)(Oc1ccc(Cl)cc1)Oc1ccc(Cl)cc1	PME-1 primary 71
CC/C(CC(c1ccccc1)c1c(O)c2ccccc2oc1=O)=N\NC(N)=S (stereo not drawn)	none
N#Cc1ccc(NC(=O)CN2CCCCCC2)cc1Cl	none
COc1cccc(C2=NOC(C(=O)N3CCC4(CC3)OCCO4)C2)c1 (stereo not drawn)	none
Nc1c(C(=O)NCC2CCCO2)c2nc3ccccc3nc2n1Cc1ccco1 (stereo not drawn)	none
C/C(CC(c1ccccc1)c1c(O)c2ccccc2oc1=O)=N\Nc1ccc([N+](=O)[O-])cc1[N+](=O)[O-] (stereo not drawn)	GSTO1 inh 37
Oc1c(Br)cc(Br)cc1Br	none (no result: GSTO1 inh, Fam108B counter)
O=C1NC(=O)C(CCc2ccncc2)(Cc2ccc(OCc3ccccc3)cc2)C(=O)N1	none
CN1C(=O)C(Cc2ccc3c(c2)OCO3)C(=O)N(C)C1=O	GSTO1 inh 41
CC(C)=CCN1CC[C@@]2(C)c3cc(O)ccc3C[C@@H]1C2C (stereo partly drawn)	none (no result: LYPLA2 counter, PME-1 primary, LYPLA1 inh, GSTO1 inh, Fam108B counter)
